In experiment [1] the test system is Tyrosine-protein kinase ABL1 (Homo sapiens), P00519 [T315I]. The settings on record: at 1 µM.
In experiment [2] the test system is Tyrosine-protein kinase ABL1 (Homo sapiens), P00519 [Y253F]. Conditions: at 0.1 µM.
Experiment [3] has the same test system. Conditions: at 1 µM.
In experiment [4] the target is Tyrosine-protein kinase ABL1 (Homo sapiens) (UniProt P00519). The settings on record: at 0.1 µM.
The target is the same in experiment [5]. The settings on record: at 1 µM.
The target in experiment [6] is ALK tyrosine kinase receptor (Homo sapiens) (UniProt Q9UM73). The settings on record: at 0.1 µM.
ALK tyrosine kinase receptor (Homo sapiens), sequence (Q9UM73 19-1620 limits assumed): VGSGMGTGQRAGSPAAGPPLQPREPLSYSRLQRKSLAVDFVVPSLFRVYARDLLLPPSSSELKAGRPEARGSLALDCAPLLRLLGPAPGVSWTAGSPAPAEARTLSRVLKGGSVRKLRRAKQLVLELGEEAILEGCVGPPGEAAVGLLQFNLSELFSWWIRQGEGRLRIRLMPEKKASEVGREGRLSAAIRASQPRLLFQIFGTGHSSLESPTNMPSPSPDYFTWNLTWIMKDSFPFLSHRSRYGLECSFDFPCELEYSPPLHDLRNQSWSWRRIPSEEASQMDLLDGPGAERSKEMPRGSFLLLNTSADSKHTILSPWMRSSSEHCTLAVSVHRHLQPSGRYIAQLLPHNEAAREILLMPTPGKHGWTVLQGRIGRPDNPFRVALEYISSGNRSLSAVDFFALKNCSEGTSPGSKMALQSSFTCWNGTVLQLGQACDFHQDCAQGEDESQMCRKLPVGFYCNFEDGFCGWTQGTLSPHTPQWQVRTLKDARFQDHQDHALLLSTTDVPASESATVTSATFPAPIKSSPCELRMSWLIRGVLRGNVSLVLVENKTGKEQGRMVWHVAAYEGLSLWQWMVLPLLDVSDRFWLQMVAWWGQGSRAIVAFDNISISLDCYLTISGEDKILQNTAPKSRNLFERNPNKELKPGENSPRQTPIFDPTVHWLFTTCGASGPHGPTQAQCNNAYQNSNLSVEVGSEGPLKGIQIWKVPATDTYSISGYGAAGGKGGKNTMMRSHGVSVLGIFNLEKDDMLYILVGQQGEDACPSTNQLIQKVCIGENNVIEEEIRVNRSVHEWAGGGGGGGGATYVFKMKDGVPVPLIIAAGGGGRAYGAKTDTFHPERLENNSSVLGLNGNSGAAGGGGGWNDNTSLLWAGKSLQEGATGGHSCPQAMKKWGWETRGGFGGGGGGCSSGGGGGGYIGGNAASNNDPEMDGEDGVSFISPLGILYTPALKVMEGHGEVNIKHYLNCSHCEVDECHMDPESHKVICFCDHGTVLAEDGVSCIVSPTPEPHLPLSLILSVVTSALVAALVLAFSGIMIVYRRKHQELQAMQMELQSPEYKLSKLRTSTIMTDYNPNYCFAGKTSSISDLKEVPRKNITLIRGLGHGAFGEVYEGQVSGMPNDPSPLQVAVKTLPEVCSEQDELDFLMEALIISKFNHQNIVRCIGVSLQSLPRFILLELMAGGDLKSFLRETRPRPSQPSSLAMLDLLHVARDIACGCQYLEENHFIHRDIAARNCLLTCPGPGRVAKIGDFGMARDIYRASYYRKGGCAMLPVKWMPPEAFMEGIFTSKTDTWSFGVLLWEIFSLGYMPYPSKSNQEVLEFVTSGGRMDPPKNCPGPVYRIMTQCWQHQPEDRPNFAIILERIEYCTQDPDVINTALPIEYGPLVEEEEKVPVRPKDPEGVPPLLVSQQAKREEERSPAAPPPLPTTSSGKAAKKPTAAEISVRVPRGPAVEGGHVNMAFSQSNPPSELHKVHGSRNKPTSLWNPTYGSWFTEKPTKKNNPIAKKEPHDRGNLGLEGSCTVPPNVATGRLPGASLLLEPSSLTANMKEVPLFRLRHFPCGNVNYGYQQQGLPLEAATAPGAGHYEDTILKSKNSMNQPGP
Experiment [7] shares this target. Conditions: at 1 µM.
Experiment [8] addresses Tyrosine-protein kinase ABL2 (Homo sapiens) (UniProt P42684). Conditions: at 0.1 µM.
For experiment [9] the target is unchanged. The settings on record: at 1 µM.
Experiment [10] deals with Tyrosine-protein kinase receptor UFO (Homo sapiens) (UniProt P30530). Conditions: at 0.1 µM.
Tyrosine-protein kinase receptor UFO (Homo sapiens), sequence (P30530 whole entry): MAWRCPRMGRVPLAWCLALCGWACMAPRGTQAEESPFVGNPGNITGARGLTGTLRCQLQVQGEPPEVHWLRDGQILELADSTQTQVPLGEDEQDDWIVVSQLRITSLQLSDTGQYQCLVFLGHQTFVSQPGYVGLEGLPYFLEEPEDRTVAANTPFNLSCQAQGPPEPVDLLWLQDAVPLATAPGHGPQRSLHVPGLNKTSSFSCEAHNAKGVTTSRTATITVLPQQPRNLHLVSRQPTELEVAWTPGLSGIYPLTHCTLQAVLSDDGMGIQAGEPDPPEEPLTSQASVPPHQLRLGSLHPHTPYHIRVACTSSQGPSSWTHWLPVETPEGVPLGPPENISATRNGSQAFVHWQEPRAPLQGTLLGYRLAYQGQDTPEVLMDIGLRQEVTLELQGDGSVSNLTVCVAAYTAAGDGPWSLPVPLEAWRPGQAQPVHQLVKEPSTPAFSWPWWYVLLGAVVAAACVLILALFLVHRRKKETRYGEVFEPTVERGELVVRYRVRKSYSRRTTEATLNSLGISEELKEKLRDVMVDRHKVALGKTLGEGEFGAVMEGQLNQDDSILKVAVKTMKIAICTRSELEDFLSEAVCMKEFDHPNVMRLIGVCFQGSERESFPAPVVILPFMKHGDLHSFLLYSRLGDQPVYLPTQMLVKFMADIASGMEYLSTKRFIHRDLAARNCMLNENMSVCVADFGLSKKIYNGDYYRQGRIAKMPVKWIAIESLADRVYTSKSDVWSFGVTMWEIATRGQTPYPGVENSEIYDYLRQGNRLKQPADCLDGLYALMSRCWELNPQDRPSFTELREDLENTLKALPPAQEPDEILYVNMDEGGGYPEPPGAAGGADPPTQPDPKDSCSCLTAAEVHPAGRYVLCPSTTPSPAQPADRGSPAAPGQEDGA
For experiment [11] the target is unchanged. The settings on record: at 1 µM.
Experiment [12] has as its target Tyrosine-protein kinase Blk (Homo sapiens) (UniProt P51451). Conditions: at 0.1 µM.
For experiment [13] the target is unchanged. Conditions: at 1 µM.
The target of experiment [14] is T1, Cytoplasmic tyrosine-protein kinase BMX (Homo sapiens) (UniProt P51813).
T1 sequence (whole entry): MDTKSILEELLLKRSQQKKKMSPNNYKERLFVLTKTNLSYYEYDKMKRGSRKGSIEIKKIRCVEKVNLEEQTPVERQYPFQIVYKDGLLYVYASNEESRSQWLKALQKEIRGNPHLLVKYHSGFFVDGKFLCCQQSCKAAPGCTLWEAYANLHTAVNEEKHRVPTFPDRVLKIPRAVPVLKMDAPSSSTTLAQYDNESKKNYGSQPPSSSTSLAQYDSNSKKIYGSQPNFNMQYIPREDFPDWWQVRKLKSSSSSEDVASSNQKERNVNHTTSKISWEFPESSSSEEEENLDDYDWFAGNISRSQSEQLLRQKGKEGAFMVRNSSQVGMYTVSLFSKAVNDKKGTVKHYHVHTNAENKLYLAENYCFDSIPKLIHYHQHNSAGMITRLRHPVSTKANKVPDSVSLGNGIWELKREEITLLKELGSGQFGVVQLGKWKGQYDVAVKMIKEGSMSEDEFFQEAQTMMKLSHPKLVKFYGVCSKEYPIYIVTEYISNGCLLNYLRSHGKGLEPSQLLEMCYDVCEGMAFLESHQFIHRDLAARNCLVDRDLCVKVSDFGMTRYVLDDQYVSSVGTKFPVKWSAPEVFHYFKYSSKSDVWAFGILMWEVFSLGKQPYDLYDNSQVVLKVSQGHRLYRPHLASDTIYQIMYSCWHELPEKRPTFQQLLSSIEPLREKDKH
The settings on record: at 0.1 µM.

Experiment [15] concerns the target T1, Cytoplasmic tyrosine-protein kinase BMX (Homo sapiens). Conditions: at 1 µM.
For experiment [16], the target named is Protein-tyrosine kinase 6 (Homo sapiens) (UniProt Q13882). Conditions: at 0.1 µM.
Protein-tyrosine kinase 6 (Homo sapiens), sequence (Q13882 whole entry, looked up): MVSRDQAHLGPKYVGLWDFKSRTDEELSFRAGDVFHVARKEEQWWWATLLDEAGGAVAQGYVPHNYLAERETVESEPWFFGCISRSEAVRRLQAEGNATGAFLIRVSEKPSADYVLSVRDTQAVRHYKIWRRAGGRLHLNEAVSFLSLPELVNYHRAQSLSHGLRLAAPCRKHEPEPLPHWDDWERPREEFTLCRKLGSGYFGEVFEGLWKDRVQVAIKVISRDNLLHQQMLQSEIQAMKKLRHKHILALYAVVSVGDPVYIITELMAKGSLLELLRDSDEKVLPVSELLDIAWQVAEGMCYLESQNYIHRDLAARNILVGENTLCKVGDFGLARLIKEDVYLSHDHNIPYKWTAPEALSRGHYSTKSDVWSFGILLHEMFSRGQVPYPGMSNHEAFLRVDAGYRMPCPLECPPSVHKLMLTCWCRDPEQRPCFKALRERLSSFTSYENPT
The target is the same in experiment [17]. The settings on record: at 1 µM.
For experiment [18], the target named is Tyrosine-protein kinase BTK (Homo sapiens) (UniProt Q06187). The settings on record: at 0.1 µM.
The target is the same in experiment [19]. Conditions: at 1 µM.
Experiment [20] addresses Tyrosine-protein kinase CSK (Homo sapiens) (UniProt P41240). The settings on record: at 0.1 µM.

Broadly, the inhibition is the change of the read-out against control, counted positive when it falls.

Tyrosine-protein kinase ABL2 (Homo sapiens), sequence (P42684 whole entry): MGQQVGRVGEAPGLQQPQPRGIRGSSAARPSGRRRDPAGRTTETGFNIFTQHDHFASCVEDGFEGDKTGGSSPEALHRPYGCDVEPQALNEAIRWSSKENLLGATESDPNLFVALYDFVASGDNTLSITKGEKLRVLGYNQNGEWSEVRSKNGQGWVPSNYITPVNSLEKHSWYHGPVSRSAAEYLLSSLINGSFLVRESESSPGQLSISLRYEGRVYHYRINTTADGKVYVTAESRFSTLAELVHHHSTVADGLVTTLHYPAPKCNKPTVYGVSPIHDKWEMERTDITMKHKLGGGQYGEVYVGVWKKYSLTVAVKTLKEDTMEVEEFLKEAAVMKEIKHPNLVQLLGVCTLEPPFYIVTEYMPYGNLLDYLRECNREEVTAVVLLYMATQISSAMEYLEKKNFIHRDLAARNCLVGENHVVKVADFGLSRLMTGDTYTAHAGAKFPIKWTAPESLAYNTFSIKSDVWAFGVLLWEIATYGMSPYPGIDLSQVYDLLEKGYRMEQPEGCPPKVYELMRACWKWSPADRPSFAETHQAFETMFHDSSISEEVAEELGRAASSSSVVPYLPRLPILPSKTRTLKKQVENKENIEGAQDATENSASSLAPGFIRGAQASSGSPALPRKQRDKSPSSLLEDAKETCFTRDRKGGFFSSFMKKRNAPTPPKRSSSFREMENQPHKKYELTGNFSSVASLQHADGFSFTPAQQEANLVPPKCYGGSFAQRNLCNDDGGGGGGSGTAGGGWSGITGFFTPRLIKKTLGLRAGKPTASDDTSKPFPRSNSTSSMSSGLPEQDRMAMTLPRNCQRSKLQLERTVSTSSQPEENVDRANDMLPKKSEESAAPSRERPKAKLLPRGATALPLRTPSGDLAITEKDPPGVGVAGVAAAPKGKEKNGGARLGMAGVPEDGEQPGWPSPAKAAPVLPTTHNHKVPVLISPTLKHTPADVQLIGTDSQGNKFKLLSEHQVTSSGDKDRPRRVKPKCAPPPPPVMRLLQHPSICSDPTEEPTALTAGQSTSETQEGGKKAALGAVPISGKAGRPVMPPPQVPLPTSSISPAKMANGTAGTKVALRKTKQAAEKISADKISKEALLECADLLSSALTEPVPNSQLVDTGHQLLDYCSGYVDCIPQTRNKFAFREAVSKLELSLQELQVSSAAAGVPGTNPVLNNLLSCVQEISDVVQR
Tyrosine-protein kinase Blk (Homo sapiens), sequence (P51451 2-505 limits assumed): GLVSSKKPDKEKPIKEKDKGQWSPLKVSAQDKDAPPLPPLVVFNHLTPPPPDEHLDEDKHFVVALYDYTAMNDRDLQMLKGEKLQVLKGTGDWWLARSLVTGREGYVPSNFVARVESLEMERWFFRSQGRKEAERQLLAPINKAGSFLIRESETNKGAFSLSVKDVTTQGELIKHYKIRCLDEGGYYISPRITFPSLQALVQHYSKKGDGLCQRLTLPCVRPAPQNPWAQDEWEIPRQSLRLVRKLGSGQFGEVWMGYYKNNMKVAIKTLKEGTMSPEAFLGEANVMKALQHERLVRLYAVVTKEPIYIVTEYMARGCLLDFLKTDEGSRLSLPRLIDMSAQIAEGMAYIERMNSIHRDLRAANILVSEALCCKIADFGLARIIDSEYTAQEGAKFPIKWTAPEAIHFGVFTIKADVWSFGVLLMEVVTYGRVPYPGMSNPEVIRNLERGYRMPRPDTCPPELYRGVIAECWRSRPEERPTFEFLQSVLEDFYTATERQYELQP
Tyrosine-protein kinase CSK (Homo sapiens), sequence (P41240 2-450 limits assumed): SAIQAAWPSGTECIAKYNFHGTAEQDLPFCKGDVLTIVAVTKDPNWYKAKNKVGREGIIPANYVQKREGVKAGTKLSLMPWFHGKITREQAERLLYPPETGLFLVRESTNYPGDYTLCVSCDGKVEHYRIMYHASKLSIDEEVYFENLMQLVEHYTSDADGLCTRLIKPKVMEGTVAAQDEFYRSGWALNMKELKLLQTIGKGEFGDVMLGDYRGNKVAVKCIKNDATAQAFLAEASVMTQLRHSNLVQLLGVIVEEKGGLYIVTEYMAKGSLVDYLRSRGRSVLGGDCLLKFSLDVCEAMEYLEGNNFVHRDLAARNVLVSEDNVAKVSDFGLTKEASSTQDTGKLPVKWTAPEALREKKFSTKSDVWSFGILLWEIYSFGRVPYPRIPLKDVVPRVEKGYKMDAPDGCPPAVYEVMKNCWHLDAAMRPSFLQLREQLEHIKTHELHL

With `O=C1NC(=O)C(c2ccc(Cl)cc2)=C1Nc1ccc(Cl)c(C(=O)O)c1`, the inhibition was 3% in [1]; 2.01% in experiment [2]; 0.85% in experiment [3]; -0.85% in [4]; 7.52% in experiment [5]; -2.28% in experiment [6]. In addition, the inhibition is -1.12% in [7]; -0.74% in experiment [8]; 7.37% in experiment [9]; 2.69% in experiment [10]; 7.43% in experiment [11]; -0.2% in experiment [12]. In addition, the inhibition in [13] was -2.5%; in experiment [14], -4.08%; in experiment [15], -3.08%; in experiment [16] it was 0.06%; in [17], -1.29%; in experiment [18], -0.05%. The inhibition in [19] was 0.05%; in experiment [20] it was -3.37%.
Regarding `CS(=O)(=O)CCNCc1ccc(-c2ccc3ncnc(Nc4ccc(OCc5ccccc5)c(Cl)c4)c3c2)o1`, the inhibition was 2.14% in experiment [1]; 0.5% in experiment [2]; 1.92% in experiment [3]; 0.58% in [4]; 3.7% in [5]; 1.08% in [6]. Moreover, the inhibition was 4.89% in experiment [7]; 0.92% in experiment [8]; 5.67% in experiment [9]; 0.79% in experiment [10]; 1.26% in [11]; 0.85% in experiment [12]. Further, the inhibition in experiment [13] is 7.53%; in [14], 0.69%; in [15], 4.31%; in [16], 0.7%; in experiment [17] it was 14.7%; in experiment [18] it was -0.28%. Also, the inhibition is 0.13% in experiment [19] and 0.67% in experiment [20].
Turning to `COc1ccc(COc2ccc(Cc3cnc(N)nc3N)cc2OC)cc1`, the inhibition was -2.04% in experiment [1]; 3.15% in experiment [2]; 0.75% in experiment [3]; 3.16% in experiment [4]; 7.34% in experiment [5]; -0.54% in [6]. The inhibition in experiment [7] amounted to 0.01%; in [8], 3.27%; in experiment [9], 5.98%; in experiment [10], 4.25%; in experiment [11], 8.25%; in [12], 0.45%. Also, the inhibition in [13] was 0.47%; in experiment [14] it was 0.39%; in experiment [15], 2.06%; in experiment [16] it was -1.66%; in experiment [17], -1.6%; in experiment [18], 0.23%. The results for the inhibition in experiment [19] and in experiment [20] were 3.61% and 0.54%, respectively.
Turning to `Fc1cccc(COc2ccc(Nc3ncnc4cc(-c5ccc[nH]5)sc34)cc2Cl)c1`, the inhibition was 5.41% in experiment [1]; 3.92% in [2]; 8.02% in experiment [3]; 0.53% in experiment [4]; 10.7% in [5]; -2.31% in experiment [6]. The inhibition is 2.96% in [7]; 3.02% in experiment [8]; 9.41% in experiment [9]; -2.49% in [10]; -0.12% in experiment [11]; -2.62% in experiment [12]. The inhibition was 0.69% in [13]; 2.13% in experiment [14]; 1.82% in [15]; 1.55% in experiment [16]; 6.36% in [17]; -5.43% in experiment [18]. The inhibition in experiment [19] is -4.27%; in experiment [20], 2.68%.
Consider `O=C1NC(=O)C(c2ccccc2Cl)=C1Nc1cccc(O)c1`, for which the inhibition was determined as 6.08% in experiment [1]; 3.51% in [2]; 3.33% in experiment [3]; 4.23% in experiment [4]; 9.09% in [5]; 2.43% in experiment [6]. Further, the inhibition in [7] was 4.74%; in experiment [8] it was 4.43%; in experiment [9], 1.33%; in [10], -5.88%; in experiment [11], -1.28%; in experiment [12], 1.66%. Besides, the inhibition in [13] stood at 4.61%; in experiment [14], 2.35%; in experiment [15] it was 4.21%; in [16], 3.64%; in experiment [17] it was 2.79%; in experiment [18], 0.01%. Further, the inhibition in experiment [19] was determined as 1.37%; in [20], 1.31%.
With `CCN1CCC(CC(=O)Nc2n[nH]c3nc(-c4cccs4)c(Br)cc23)CC1`, the inhibition in [1] was 22.7%; in experiment [2] it was -0.82%; in experiment [3], 5.45%; in experiment [4] it was 2.56%; in [5], 7.83%; in [6], -2.08%. Further, the inhibition in experiment [7] was -1.3%; in experiment [8], -0.08%; in experiment [9], 2.5%; in [10], 1.67%; in experiment [11] it was 2.24%; in experiment [12], -1.4%. The inhibition was 0.14% in [13]; -3.73% in experiment [14]; -1.1% in experiment [15]; -3.07% in experiment [16]; 0.94% in experiment [17]; -1.38% in experiment [18]. Also, the inhibition in [19] stood at 0.05%.
Turning to `CCn1c(-c2nonc2N)nc2c(N3CCCC3)nccc21`, the inhibition in [1] was 0.72%; in experiment [2], -1.15%; in experiment [3], 2.07%; in [4], -1.74%; in [5] it was 0.66%; in experiment [6], -1.38%. Moreover, the inhibition in [7] was -2.28%; in experiment [8], 0.18%; in experiment [9], 7.36%; in [10], 0.14%; in experiment [11], 4.04%; in experiment [12] it was -1.15%. The inhibition in [13] is -2.43%; in [14], -2.04%; in [15] it was -1.4%; in [16], -1.28%; in experiment [17] it was -2.02%; in [18] it was 0.03%. Further, the inhibition is -1.53% in experiment [19] and -7.4% in [20].
Consider `Nc1nc(-c2ccccn2)c(-c2ccc3ncccc3n2)s1`, for which the inhibition in experiment [1] worked out at 3.65%; in experiment [2] it was 3.71%; in [3], 3.66%; in experiment [4] it was 5.61%; in [5] it was 12.5%; in experiment [6], 1.41%. Moreover, the inhibition is 4.86% in [7]; 3.71% in experiment [8]; 8.87% in [9]; -2.51% in [10]; -4.26% in [11]; 2.58% in experiment [12]. Also, the inhibition in [13] was 1.8%; in [14], -0.49%; in experiment [15] it was 3.73%; in experiment [16] it was 2.76%; in experiment [17], 7.02%; in [18] it was 1.06%. In addition, the inhibition stood at 0.04% in [19] and 9.09% in experiment [20].
As to `N#Cc1c(NC(=O)c2cccc3ccccc23)sc2c1CCCC2`, the inhibition in [1] was found to be 3.27%; in experiment [2] it was 5.89%; in [3] it was 5.73%; in [4], 2.91%; in experiment [5], 9.14%; in [6] it was 2.92%. The inhibition is 2.25% in [7]; 3.88% in [8]; 9.55% in experiment [9]; -4.77% in experiment [10]; -1.11% in [11]; 1.28% in experiment [12]. Besides, the inhibition in experiment [13] is 2.44%; in experiment [14], 3.61%; in [15] it was 2.91%; in experiment [16] it was 3.4%; in experiment [17], 3.17%; in experiment [18] it was -1.4%. Further, the inhibition stood at 0.24% in [19] and 0.06% in [20].
Turning to `CS(=O)(=O)CCNCc1nc(-c2ccc3ncnc(Nc4ccc(F)c(Cl)c4)c3c2)cs1`, the inhibition in [1] came out at 6.43%; in [2], 1.82%; in experiment [3], 18.3%; in experiment [4] it was 3.89%; in [5] it was 18.2%; in experiment [6] it was 0.89%. For the same compound, the inhibition in experiment [7] was 3.6%; in [8], 4.58%; in experiment [9], 9.66%; in experiment [10], 0.38%; in experiment [11], 0.38%; in experiment [12] it was 1.92%. For the same compound, the inhibition in experiment [13] came to 7.95%; in [14] it was 0.99%; in experiment [15], 7.67%; in [16], 1.05%; in [17], 5.15%; in [18], 0.64%. The inhibition is 4.51% in experiment [19] and 2.86% in [20].
`COc1cc2ncn(-c3cc(O[C@@H](C)c4ccccc4Cl)c(C(N)=O)s3)c2cc1OC`: the inhibition stood at 13.5% in [1]; 6.04% in experiment [2]; 25.9% in [3]; 7.09% in experiment [4]; 28.4% in experiment [5]; 3.25% in experiment [6]. Besides, the inhibition in experiment [7] was 6.34%; in experiment [8], 3.24%; in experiment [9] it was 11.4%; in experiment [10] it was -8.48%; in experiment [11], -5.82%; in experiment [12], 11.1%. For the same compound, the inhibition in [13] was 51.2%; in experiment [14] it was 2.71%; in [15], 6.64%; in experiment [16], -0.13%; in experiment [17], 7.91%; in [18] it was -0.58%. Besides, the figures for the inhibition in experiment [19] and in [20] were 1.4% and 1.7%, respectively.
For `c1cnn2ncc(-c3ccnc(Nc4ccc5c(c4)OCCO5)n3)c2c1`, the inhibition was determined as 35.9% in [1]; 9.16% in experiment [2]; 36% in experiment [3]; 7.67% in experiment [4]; 38.7% in [5]; 3.96% in experiment [6]. Besides, the inhibition is 31.7% in [7]; 7.27% in [8]; 43.9% in [9]; -2.3% in [10]; 10.1% in [11]; 3.13% in experiment [12]. Besides, the inhibition turned out to be 9.58% in experiment [13]; 1.58% in experiment [14]; 14.5% in experiment [15]; 6.27% in [16]; 13.7% in experiment [17]; 1.69% in [18]. The inhibition in experiment [19] was found to be 3.99%; in [20] it was 4.46%.
